Active and inactive are the calls of the source.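 Rule for the calls, unless noted: active = normalized viability below 100% at a tested concentration; inactive = the rest.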
Legend:
[1] = sensitizers of A549 cells to miR-34 induction, primary screen, imaging, A549 dox-inducible miR-34, nuclei and caspase counts (AID 1347080;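 active = compounds whose cell count with miR-34 switched on is under 0.7 times the count with it off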); conditions: A549 miR-34 inducible, Hoechst nuclei count, 48 h
[2] = survival rescue of mitochondrial mutant cells in low glucose, primary screen, MELAS cybrids, Rieske KO mouse fibroblasts, CellTiter-Glo (AID 1508586;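 active = mean z-score across replicates of 1.96 or higher in either the MELAS or the Rieske mutant cell line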;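 note: z relative to plate mean and SD of compound and empty wells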)
[3] = ovarian cancer cell viability with rucaparib, profiling panel, oncology-focused library, rucaparib conditional (AID 1508598); conditions: patient-derived ovarian cancer cells, CellTiter-Glo viability, 144 h, stronger effect = lower value
[4] = stronger effect = lower value, cell number ratio, induced over uninduced
[5] = measured here: relative caspase fold change +Dox/-Dox
[6] = measured here: total cells with miR-34 induction, stronger effect = lower value
[7] = measured here: total cells without miR-34 induction
[8] = MELAS cybrid survival, CellTiter-Glo 48 h, stronger effect = higher value
[9] = Rieske KO mouse fibroblast survival, CellTiter-Glo 72 h
[10] = at 0.000305 µM, OCI-C5x cells, with rucaparib 10 µM, 100% = cells with rucaparib alone
[11] = at 0.000305 µM, OCI-C5x cells, without rucaparib
[12] = at 0.000305 µM, OCI-P5x cells, with rucaparib 20 µM, 100% = cells with rucaparib alone
[13] = at 0.000305 µM, OCI-P5x cells, without rucaparib
[14] = at 0.00122 µM, OCI-C5x cells, with rucaparib 10 µM, 100% = cells with rucaparib alone
[15] = at 0.00122 µM, OCI-C5x cells, without rucaparib
[16] = at 0.00122 µM, OCI-P5x cells, with rucaparib 20 µM, 100% = cells with rucaparib alone
[17] = at 0.00122 µM, OCI-P5x cells, without rucaparib
[18] = at 0.00488 µM, OCI-C5x cells, with rucaparib 10 µM, 100% = cells with rucaparib alone
[19] = at 0.00488 µM, OCI-C5x cells, without rucaparib
[20] = at 0.00488 µM, OCI-P5x cells, with rucaparib 20 µM, 100% = cells with rucaparib alone
[21] = at 0.00488 µM, OCI-P5x cells, without rucaparib
[22] = at 0.0195 µM, OCI-C5x cells, with rucaparib 10 µM, 100% = cells with rucaparib alone
[23] = at 0.0195 µM, OCI-C5x cells, without rucaparib
[24] = at 0.0195 µM, OCI-P5x cells, with rucaparib 20 µM, 100% = cells with rucaparib alone
[25] = at 0.0195 µM, OCI-P5x cells, without rucaparib
[26] = at 0.0781 µM, OCI-C5x cells, with rucaparib 10 µM, 100% = cells with rucaparib alone
[27] = at 0.0781 µM, OCI-C5x cells, without rucaparib
[28] = at 0.0781 µM, OCI-P5x cells, with rucaparib 20 µM, 100% = cells with rucaparib alone
[29] = at 0.0781 µM, OCI-P5x cells, without rucaparib
[30] = at 0.313 µM, OCI-C5x cells, with rucaparib 10 µM, 100% = cells with rucaparib alone
[31] = at 0.313 µM, OCI-C5x cells, without rucaparib
[32] = at 0.313 µM, OCI-P5x cells, with rucaparib 20 µM, 100% = cells with rucaparib alone
[33] = at 0.313 µM, OCI-P5x cells, without rucaparib
[34] = at 1.25 µM, OCI-C5x cells, with rucaparib 10 µM, 100% = cells with rucaparib alone
[35] = at 1.25 µM, OCI-C5x cells, without rucaparib
[36] = at 1.25 µM, OCI-P5x cells, with rucaparib 20 µM, 100% = cells with rucaparib alone
[37] = at 1.25 µM, OCI-P5x cells, without rucaparib
[38] = at 5 µM, OCI-C5x cells, with rucaparib 10 µM, 100% = cells with rucaparib alone
[39] = at 5 µM, OCI-C5x cells, without rucaparib
[40] = at 5 µM, OCI-P5x cells, with rucaparib 20 µM, 100% = cells with rucaparib alone
[41] = at 5 µM, OCI-P5x cells, without rucaparib

Cc1cc(C)c(S(=O)(=O)n2cc(C)cc2C)c(C)c1
inactive: fold change [1, 4] 0.922 | z-score [2, 8] -0.318 | viability [3, 10] 109% | viability [3, 11] 106% | viability [3, 12] 102% | viability [3, 13] 104% | viability [3, 14] 121% | viability [3, 15] 104% | viability [3, 18] 116% | viability [3, 19] 101% | viability [3, 20] 106% | viability [3, 21] 101% | viability [3, 22] 112% | viability [3, 24] 105% | viability [3, 26] 128% | viability [3, 27] 102% | viability [3, 30] 122% | viability [3, 31] 109% | viability [3, 32] 101% | viability [3, 34] 113% | viability [3, 36] 106% | viability [3, 37] 102% | viability [3, 38] 122% | viability [3, 39] 110% | viability [3, 40] 101% | viability [3, 41] 102%
0.313: z-score [2, 9]
7540: cell count [1, 6]
8180: cell count [1, 7]
active: viability [3, 16] 97.6% | viability [3, 17] 96% | viability [3, 23] 94% | viability [3, 25] 97.2% | viability [3, 28] 99.3% | viability [3, 29] 97.7% | viability [3, 33] 98.8% | viability [3, 35] 94.4%
0.448: fold change [1, 5]

CC1(C)O[C@@H]2C[C@H]3[C@@H]4CCC5=CC(=O)C=C[C@]5(C)[C@@H]4C(O)C[C@]3(C)[C@@]2(C(=O)CO)O1 (stereo partly specified)
5200: cell count [1, 6]
inactive: fold change [1, 4] 0.87 | z-score [2, 8] -0.511
1.16: fold change [1, 5]
5970: cell count [1, 7]
-0.393: z-score [2, 9]

OCCn1cc(-c2ccc3c(c2)CCC3=NO)c(-c2ccncc2)n1
active: viability [3, 12] 91.8% | viability [3, 13] 92.8% | viability [3, 17] 92.9% | viability [3, 19] 92.1% | viability [3, 28] 99% | viability [3, 32] 95.5% | viability [3, 33] 93.7% | viability [3, 36] 90.7% | viability [3, 37] 96.5% | viability [3, 40] 88.8% | viability [3, 41] 98%
inactive: fold change [1, 4] 1.01 | z-score [2, 8] -0.459 | viability [3, 10] 116% | viability [3, 11] 107% | viability [3, 14] 114% | viability [3, 15] 113% | viability [3, 16] 103% | viability [3, 18] 120% | viability [3, 20] 103% | viability [3, 21] 101% | viability [3, 22] 116% | viability [3, 23] 121% | viability [3, 24] 102% | viability [3, 25] 101% | viability [3, 26] 115% | viability [3, 27] 122% | viability [3, 29] 103% | viability [3, 30] 118% | viability [3, 31] 125% | viability [3, 34] 118% | viability [3, 35] 131% | viability [3, 38] 124% | viability [3, 39] 137%
7730: cell count [1, 7]
0.852: fold change [1, 5]
0.407: z-score [2, 9]
7830: cell count [1, 6]

CC(OC1OCCN(Cc2nn(P(=O)(O)O)c(=O)[nH]2)C1c1ccc(F)cc1)c1cc(C(F)(F)F)cc(C(F)(F)F)c1 (stereo unspecified)
-0.0927: z-score [2, 9]
5980: cell count [1, 6]
inactive: fold change [1, 4] 1.01 | z-score [2, 8] -0.192
5920: cell count [1, 7]
0.443: fold change [1, 5]

COc1cc2ncnc(Nc3ccc(F)c(Cl)c3)c2cc1NC(=O)C=CCN1CCCCC1
0.707: fold change [1, 5]
inactive: fold change [1, 4] 1.12 | z-score [2, 8] -0.496
2960: cell count [1, 7]
-1.94: z-score [2, 9]
3310: cell count [1, 6]

CN(C)CCSSCCNC(=O)C1CCN(C(=O)CSc2ccc(Cl)cc2)CC1
1: z-score [2, 9]
active: viability [3, 13] 95.4% | viability [3, 25] 100% | viability [3, 29] 95.1% | viability [3, 31] 91.9% | viability [3, 32] 98.4% | viability [3, 33] 89.4% | viability [3, 36] 93.2% | viability [3, 37] 90.1% | viability [3, 40] 88.3% | viability [3, 41] 87.3%
8530: cell count [1, 7]
0.314: fold change [1, 5]
inactive: fold change [1, 4] 0.922 | z-score [2, 8] -0.0132 | viability [3, 10] 118% | viability [3, 11] 110% | viability [3, 12] 103% | viability [3, 14] 117% | viability [3, 15] 112% | viability [3, 16] 102% | viability [3, 17] 101% | viability [3, 18] 126% | viability [3, 19] 112% | viability [3, 20] 109% | viability [3, 21] 103% | viability [3, 22] 122% | viability [3, 23] 105% | viability [3, 24] 106% | viability [3, 26] 129% | viability [3, 27] 112% | viability [3, 28] 103% | viability [3, 30] 124% | viability [3, 34] 120% | viability [3, 35] 112% | viability [3, 38] 137% | viability [3, 39] 140%
7870: cell count [1, 6]

CC(C)=CCC[C@](C)(OC1OC(COC2OCC(O)C(O)C2O)C(O)C(O)C1O)C1CC[C@]2(C)[C@@H]1C(O)C[C@H]1[C@@]3(C)CCC(OC4OC(CO)C(O)C(O)C4O)C(C)(C)[C@@H]3CC[C@]12C (stereo partly specified)
0.0165: z-score [2, 9]
0.422: fold change [1, 5]
7600: cell count [1, 6]
inactive: fold change [1, 4] 0.96 | z-score [2, 8] -0.238
7910: cell count [1, 7]

COc1ccccc1-c1cc(Nc2cccc(CS(N)(=O)=O)c2)ncn1
inactive: fold change [1, 4] 0.955 | z-score [2, 8] -0.3 | viability [3, 10] 125% | viability [3, 11] 105% | viability [3, 14] 122% | viability [3, 18] 127% | viability [3, 19] 107% | viability [3, 20] 103% | viability [3, 22] 126% | viability [3, 23] 117% | viability [3, 24] 103% | viability [3, 26] 126% | viability [3, 27] 115% | viability [3, 28] 100% | viability [3, 29] 102% | viability [3, 30] 111% | viability [3, 31] 102% | viability [3, 34] 125% | viability [3, 35] 110% | viability [3, 38] 105%
3900: cell count [1, 6]
0.462: fold change [1, 5]
active: viability [3, 12] 92.8% | viability [3, 13] 91.1% | viability [3, 15] 98.9% | viability [3, 16] 96.8% | viability [3, 17] 90.1% | viability [3, 21] 95.2% | viability [3, 25] 97.6% | viability [3, 32] 93.6% | viability [3, 33] 99.6% | viability [3, 36] 91.1% | viability [3, 37] 94.8% | viability [3, 39] 99.7% | viability [3, 40] 64.2% | viability [3, 41] 74.8%
-1.46: z-score [2, 9]
4080: cell count [1, 7]

— PubChem BioAssay
